# What was measured:
# [1] = test system: Epidermal growth factor receptor (Homo sapiens), P00533 [T790M]; conditions: at 1 µM
# [2] = test system: Epidermal growth factor receptor (Homo sapiens), P00533 [L858R,T790M]; conditions: at 0.1 µM
# [3] = test system: Epidermal growth factor receptor (Homo sapiens), P00533 [L858R,T790M]; conditions: at 1 µM
# [4] = target: Ephrin type-A receptor 2 (Homo sapiens) (UniProt P29317); conditions: at 0.1 µM
# [5] = target: Ephrin type-A receptor 2 (Homo sapiens) (UniProt P29317); conditions: at 1 µM
# [6] = target: T1, Ephrin type-A receptor 3 (Homo sapiens) (UniProt P29320); conditions: at 0.1 µM
# T1 sequence (whole entry): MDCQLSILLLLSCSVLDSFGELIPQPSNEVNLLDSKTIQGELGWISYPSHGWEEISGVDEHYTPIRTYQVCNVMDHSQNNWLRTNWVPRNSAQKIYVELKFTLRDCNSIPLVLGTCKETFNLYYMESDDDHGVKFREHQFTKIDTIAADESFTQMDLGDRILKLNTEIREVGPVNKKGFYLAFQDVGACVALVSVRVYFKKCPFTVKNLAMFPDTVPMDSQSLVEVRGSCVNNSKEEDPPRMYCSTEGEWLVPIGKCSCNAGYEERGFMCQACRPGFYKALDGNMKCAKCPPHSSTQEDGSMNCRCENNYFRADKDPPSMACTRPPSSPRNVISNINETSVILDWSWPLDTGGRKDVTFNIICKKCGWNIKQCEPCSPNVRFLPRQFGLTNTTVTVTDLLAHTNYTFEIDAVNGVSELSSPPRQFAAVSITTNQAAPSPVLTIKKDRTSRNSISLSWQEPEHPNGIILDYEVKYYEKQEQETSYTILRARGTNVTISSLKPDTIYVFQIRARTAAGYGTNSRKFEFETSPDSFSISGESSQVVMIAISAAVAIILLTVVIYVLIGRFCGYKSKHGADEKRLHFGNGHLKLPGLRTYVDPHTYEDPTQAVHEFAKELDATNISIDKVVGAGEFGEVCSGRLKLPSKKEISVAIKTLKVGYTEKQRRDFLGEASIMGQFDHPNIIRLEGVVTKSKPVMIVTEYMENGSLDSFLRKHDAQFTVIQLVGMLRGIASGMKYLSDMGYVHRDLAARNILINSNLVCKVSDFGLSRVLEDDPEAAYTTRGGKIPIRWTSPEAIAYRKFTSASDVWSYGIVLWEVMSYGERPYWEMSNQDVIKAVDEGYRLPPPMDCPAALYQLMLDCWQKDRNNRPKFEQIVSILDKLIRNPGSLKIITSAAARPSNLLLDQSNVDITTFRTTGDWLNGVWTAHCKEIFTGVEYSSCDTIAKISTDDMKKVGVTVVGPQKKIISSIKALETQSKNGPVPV
# [7] = target: T1, Ephrin type-A receptor 3 (Homo sapiens); conditions: at 1 µM
# [8] = target: Ephrin type-A receptor 4 (Homo sapiens) (UniProt P54764); conditions: at 0.1 µM
# [9] = target: Ephrin type-A receptor 4 (Homo sapiens) (UniProt P54764); conditions: at 1 µM
# [10] = target: T2, Ephrin type-B receptor 2 (Homo sapiens) (UniProt P29323); conditions: at 0.1 µM
# T2 sequence (whole entry): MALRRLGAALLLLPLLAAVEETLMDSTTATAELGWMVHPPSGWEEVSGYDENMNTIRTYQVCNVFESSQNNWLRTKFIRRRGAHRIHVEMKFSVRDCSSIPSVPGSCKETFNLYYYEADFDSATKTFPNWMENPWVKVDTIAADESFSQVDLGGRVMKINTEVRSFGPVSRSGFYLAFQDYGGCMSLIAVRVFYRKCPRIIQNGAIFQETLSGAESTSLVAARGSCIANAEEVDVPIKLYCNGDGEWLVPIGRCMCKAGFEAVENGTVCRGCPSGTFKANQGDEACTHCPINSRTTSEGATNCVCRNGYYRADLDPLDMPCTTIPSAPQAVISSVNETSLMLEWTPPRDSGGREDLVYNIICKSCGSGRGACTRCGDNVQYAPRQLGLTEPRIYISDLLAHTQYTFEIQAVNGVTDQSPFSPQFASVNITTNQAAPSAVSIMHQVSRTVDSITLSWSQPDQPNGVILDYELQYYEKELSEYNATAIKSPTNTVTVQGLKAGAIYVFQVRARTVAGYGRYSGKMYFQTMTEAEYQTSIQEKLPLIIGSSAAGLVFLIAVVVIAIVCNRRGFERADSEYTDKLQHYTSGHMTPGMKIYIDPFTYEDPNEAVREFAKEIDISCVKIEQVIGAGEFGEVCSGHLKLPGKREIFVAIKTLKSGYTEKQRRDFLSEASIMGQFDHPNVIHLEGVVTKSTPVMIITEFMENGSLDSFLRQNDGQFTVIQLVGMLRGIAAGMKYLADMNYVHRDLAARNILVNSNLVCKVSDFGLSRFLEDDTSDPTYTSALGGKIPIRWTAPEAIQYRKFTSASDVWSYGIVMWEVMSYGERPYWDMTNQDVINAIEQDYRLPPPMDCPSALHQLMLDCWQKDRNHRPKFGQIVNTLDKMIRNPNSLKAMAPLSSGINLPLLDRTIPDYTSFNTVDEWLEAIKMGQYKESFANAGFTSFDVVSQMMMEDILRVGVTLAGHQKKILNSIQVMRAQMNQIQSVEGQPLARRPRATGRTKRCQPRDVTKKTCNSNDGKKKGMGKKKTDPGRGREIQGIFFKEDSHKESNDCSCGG
# [11] = target: T2, Ephrin type-B receptor 2 (Homo sapiens); conditions: at 1 µM
# [12] = target: T3, Ephrin type-B receptor 3 (Homo sapiens) (UniProt P54753); conditions: at 0.1 µM
# T3 sequence (whole entry): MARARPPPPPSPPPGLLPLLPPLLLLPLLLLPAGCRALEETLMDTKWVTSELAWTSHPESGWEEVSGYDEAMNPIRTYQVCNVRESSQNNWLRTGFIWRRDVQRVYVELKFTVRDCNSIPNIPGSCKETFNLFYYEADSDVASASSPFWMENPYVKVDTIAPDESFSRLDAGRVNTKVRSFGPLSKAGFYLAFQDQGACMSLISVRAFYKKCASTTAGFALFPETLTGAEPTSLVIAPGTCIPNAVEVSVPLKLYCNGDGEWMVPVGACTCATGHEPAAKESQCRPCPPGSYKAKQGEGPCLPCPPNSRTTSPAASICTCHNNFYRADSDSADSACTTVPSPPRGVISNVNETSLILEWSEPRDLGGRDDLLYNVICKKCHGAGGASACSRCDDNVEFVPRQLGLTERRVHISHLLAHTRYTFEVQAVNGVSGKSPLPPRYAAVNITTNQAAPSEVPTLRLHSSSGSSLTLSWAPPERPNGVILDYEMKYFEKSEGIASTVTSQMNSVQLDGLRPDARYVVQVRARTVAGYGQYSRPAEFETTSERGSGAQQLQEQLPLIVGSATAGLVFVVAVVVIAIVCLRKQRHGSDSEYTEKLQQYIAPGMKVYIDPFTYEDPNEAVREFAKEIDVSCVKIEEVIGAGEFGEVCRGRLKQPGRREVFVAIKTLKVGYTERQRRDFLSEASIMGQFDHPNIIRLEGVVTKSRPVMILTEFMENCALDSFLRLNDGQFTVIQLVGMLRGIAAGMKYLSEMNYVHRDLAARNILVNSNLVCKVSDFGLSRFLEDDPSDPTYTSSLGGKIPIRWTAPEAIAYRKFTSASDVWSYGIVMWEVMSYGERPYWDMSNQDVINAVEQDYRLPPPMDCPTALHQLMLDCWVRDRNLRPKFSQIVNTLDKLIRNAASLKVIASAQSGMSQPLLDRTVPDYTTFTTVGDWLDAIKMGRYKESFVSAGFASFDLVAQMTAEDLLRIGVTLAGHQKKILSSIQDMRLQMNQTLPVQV
# [13] = target: T3, Ephrin type-B receptor 3 (Homo sapiens); conditions: at 1 µM
# [14] = target: T4, Ephrin type-B receptor 4 (Homo sapiens) (UniProt P54760); conditions: at 0.1 µM
# T4 sequence (whole entry): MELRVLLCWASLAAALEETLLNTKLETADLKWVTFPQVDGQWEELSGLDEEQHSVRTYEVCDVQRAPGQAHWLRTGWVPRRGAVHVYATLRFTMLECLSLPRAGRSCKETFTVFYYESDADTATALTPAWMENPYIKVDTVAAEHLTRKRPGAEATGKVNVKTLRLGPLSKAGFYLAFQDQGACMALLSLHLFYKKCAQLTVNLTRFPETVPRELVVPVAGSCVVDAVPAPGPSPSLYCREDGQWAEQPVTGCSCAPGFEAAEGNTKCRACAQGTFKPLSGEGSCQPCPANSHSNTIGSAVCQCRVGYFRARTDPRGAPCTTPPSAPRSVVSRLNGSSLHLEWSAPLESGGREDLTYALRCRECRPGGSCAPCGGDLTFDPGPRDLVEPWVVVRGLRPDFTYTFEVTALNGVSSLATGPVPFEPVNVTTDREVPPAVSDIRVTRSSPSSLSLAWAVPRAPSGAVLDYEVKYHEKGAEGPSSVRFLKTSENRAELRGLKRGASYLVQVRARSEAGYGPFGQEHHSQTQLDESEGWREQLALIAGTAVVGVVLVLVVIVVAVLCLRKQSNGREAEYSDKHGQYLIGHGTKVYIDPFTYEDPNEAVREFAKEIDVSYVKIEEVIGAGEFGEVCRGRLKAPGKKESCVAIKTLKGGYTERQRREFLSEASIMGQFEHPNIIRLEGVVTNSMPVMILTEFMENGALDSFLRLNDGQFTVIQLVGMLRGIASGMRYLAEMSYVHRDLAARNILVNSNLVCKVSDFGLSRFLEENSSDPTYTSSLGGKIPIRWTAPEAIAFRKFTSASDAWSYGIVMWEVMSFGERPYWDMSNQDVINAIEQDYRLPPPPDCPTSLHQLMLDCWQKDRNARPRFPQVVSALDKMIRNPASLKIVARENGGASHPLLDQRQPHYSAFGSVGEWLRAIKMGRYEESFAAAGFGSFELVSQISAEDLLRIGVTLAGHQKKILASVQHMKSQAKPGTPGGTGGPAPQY
# [15] = target: T4, Ephrin type-B receptor 4 (Homo sapiens); conditions: at 1 µM
# [16] = target: Receptor tyrosine-protein kinase erbB-2 (Homo sapiens) (UniProt P04626); conditions: at 0.1 µM
# [17] = target: Receptor tyrosine-protein kinase erbB-2 (Homo sapiens) (UniProt P04626); conditions: at 1 µM
# [18] = target: Receptor tyrosine-protein kinase erbB-4 (Homo sapiens) (UniProt Q15303); conditions: at 0.1 µM
# [19] = target: Receptor tyrosine-protein kinase erbB-4 (Homo sapiens) (UniProt Q15303); conditions: at 1 µM
# [20] = target: Tyrosine-protein kinase Fer (Homo sapiens) (UniProt P16591); conditions: at 0.1 µM;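 also: reported figures are averaged percent inhibition of FER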
# Sequence of Tyrosine-protein kinase Fer (Homo sapiens) (P16591 whole entry, looked up): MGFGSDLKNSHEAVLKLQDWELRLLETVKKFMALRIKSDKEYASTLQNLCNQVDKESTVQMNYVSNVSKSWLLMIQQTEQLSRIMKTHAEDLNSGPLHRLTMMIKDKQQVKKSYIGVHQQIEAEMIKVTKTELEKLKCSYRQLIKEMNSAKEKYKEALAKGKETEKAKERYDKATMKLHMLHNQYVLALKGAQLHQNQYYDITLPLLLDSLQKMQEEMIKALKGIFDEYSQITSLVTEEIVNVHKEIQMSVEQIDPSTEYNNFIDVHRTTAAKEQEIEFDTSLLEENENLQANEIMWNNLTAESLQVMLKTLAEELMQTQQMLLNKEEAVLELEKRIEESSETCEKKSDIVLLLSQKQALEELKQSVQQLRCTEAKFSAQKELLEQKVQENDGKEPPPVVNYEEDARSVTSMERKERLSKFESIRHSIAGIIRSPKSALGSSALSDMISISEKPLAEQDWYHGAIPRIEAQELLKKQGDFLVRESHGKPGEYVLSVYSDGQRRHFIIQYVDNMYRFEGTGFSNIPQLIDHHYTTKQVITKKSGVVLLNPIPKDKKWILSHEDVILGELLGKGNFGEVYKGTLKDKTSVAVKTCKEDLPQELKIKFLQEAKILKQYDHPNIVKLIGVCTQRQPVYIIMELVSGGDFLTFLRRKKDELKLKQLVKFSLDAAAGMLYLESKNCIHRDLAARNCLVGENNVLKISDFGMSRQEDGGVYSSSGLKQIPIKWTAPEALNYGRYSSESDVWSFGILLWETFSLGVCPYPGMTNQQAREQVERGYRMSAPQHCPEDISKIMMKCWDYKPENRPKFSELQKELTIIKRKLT
# Sequence of Epidermal growth factor receptor (Homo sapiens), P00533 [T790M] (P00533 whole entry T790M): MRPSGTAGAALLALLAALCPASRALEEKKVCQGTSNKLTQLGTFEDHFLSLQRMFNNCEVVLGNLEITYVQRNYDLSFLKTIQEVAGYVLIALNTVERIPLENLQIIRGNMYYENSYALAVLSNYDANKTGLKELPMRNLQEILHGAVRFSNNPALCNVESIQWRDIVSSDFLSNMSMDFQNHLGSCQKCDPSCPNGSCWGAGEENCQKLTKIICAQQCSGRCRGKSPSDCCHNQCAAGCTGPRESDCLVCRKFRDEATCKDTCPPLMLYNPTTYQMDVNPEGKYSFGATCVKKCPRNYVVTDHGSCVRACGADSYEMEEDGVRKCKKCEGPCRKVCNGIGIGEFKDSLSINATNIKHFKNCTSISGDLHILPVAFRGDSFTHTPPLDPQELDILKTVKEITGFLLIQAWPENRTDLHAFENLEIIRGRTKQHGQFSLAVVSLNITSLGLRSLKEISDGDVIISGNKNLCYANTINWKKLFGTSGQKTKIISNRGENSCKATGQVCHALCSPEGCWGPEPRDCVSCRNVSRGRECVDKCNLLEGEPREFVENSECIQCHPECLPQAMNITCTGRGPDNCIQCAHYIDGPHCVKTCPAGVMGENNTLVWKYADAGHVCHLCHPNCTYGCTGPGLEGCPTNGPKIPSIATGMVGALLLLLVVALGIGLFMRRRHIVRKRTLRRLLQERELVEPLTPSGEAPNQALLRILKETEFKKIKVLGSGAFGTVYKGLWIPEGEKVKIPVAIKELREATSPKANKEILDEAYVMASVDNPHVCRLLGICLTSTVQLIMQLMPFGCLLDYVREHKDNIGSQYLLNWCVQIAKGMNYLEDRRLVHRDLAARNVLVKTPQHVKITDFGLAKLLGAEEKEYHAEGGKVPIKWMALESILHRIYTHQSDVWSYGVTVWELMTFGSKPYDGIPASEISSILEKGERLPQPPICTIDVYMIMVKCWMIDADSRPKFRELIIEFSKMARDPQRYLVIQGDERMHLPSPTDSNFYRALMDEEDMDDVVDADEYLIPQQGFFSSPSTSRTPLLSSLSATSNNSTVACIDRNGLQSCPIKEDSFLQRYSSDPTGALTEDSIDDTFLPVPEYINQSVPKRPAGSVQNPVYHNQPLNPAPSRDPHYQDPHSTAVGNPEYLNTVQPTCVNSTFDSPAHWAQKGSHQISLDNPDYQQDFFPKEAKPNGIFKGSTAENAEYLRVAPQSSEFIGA
# Sequence of Receptor tyrosine-protein kinase erbB-4 (Homo sapiens) (Q15303 whole entry): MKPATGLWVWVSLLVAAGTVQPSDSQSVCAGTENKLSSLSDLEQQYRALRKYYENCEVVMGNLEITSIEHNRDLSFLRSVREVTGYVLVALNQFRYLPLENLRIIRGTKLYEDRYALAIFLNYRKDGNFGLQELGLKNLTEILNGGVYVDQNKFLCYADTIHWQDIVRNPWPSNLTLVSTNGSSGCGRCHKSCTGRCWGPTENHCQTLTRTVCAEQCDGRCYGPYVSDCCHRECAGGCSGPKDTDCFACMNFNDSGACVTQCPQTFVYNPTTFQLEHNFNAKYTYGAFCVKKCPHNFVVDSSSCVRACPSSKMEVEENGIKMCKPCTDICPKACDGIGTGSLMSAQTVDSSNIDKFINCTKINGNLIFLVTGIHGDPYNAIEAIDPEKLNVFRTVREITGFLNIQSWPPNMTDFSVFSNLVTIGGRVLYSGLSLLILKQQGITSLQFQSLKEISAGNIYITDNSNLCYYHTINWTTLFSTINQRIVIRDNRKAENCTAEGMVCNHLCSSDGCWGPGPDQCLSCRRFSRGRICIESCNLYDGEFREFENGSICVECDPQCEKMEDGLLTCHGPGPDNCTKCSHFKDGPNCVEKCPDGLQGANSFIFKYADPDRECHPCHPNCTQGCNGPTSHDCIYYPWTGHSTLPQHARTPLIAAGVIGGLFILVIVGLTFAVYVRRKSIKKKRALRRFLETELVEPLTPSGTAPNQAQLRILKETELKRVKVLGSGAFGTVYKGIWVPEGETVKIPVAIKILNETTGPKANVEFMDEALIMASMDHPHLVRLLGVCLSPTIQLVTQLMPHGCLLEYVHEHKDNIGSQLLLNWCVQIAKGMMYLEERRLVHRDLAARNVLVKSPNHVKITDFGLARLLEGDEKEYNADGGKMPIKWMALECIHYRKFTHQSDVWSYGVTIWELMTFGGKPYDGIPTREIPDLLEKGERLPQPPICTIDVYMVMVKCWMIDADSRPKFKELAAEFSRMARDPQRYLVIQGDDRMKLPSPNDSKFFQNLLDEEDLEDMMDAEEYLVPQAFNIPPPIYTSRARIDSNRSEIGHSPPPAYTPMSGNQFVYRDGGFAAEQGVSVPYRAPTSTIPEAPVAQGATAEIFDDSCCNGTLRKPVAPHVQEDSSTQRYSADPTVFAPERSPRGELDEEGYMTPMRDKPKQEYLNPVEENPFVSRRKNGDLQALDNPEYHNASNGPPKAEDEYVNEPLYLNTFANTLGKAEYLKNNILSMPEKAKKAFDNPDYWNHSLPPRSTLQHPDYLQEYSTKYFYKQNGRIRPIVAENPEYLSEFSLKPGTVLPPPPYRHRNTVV
# Sequence of Epidermal growth factor receptor (Homo sapiens), P00533 [L858R,T790M] (P00533 whole entry T790M/L858R, looked up): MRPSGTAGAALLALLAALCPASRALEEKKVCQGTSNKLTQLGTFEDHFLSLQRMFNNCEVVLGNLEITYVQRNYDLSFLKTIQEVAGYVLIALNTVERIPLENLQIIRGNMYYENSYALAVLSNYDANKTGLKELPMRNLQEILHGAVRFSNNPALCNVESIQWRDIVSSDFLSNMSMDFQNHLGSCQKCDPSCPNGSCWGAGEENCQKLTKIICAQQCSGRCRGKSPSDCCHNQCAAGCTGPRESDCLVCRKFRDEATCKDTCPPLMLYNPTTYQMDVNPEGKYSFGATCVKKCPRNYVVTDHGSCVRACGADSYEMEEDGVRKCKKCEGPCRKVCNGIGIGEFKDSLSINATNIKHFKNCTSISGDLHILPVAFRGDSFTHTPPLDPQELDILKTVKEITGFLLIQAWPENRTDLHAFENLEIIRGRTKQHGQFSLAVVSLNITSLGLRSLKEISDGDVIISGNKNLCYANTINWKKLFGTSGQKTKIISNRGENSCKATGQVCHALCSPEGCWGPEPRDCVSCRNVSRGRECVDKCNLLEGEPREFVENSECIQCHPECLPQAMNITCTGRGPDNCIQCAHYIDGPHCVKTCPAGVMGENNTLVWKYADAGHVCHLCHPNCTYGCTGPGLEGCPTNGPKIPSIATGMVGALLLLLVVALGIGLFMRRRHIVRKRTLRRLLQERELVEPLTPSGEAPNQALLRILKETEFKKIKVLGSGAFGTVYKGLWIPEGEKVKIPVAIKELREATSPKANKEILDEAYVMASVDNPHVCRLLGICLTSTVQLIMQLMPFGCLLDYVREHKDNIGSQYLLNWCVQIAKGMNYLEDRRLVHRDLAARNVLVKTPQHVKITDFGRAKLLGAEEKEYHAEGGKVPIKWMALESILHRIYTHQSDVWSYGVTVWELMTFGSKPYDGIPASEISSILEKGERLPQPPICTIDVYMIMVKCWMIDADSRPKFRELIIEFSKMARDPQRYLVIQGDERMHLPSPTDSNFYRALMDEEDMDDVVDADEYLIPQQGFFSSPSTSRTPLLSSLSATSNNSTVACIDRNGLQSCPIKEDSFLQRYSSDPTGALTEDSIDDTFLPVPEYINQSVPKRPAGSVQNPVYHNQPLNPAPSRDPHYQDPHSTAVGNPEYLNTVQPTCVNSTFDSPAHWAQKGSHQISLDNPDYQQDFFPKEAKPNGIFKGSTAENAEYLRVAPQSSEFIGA
Compound,inhibition [1],inhibition [2],inhibition [3],inhibition [4],inhibition [5],inhibition [6],inhibition [7],inhibition [8],inhibition [9],inhibition [10],inhibition [11],inhibition [12],inhibition [13],inhibition [14],inhibition [15],inhibition [16],inhibition [17],inhibition [18],inhibition [19],inhibition [20]
NC(=O)c1cc(-c2ccncc2)cc(-c2ccccc2)c1N,2.91%,3.41%,9.94%,15.2%,56.3%,5.37%,8.77%,19.8%,62.8%,16.5%,57.7%,7.22%,21.1%,7.68%,36%,4.68%,8.53%,21.7%,33.8%,6.01%
CCc1cccc(CC)c1/C=C/c1cncc(C(=O)NC)c1,-0.11%,1.59%,4.31%,3.59%,2.3%,2.96%,2.85%,5.38%,5.6%,7.22%,11.1%,3.73%,2.63%,1.12%,1.84%,0.13%,-1.35%,12.1%,14.1%,1.86%
COc1cc(N2CCN(C(C)C)CC2)ccc1Nc1nc(Nc2ccc(F)cc2C(=O)NC[C@@H](O)CO)c2cc[nH]c2n1,25.8%,11.9%,60.2%,-2.5%,-3.57%,0.19%,-0.58%,9.3%,12.5%,3.1%,6.9%,0.85%,-0.23%,-2.73%,-3.91%,3.24%,10.5%,9.31%,15.7%,17.7%

# Reference: ChEMBL document CHEMBL1961873, “Compounds: GSK PKIS; Assays: Nanosyn kinase panel” (2012)
